Screening data (PubChem)
An excerpt weighted towards active compounds, which were near 19% of everything screened.
TDP1 cell noCPT = qHTS for Inhibitors of human tyrosyl-DNA phosphodiesterase 1 (TDP1): qHTS in cells in absence of CPT | Potency, µM (highest dose often 46.2 µM), for the others: at the top dose activity change, negative = growth inhibition, actives largely listed as inhibitors | AID 686978, 2013 | 420,000 tested, 15% active | DT40 Tdp1-/- hTDP1 cells, no CPT, ATP luminescence, 48 h; note: potency is the fitted concentration of half-maximal effect; % is set by controls: 0 for no effect and ±100 for the full control effect; nearly all actives have a fitted effect of over 55% in size
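Luminescent ATP content (CellTiter-Glo) served as the growth readout. Knockout chicken DT40 cells expressing human TDP1 were exposed to compounds without camptothecin for a minimum 48 hr at 37 °C.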
SW480 rerep = A quantitative high throughput screen for small molecules that induce DNA re-replication in SW480 colon adenocarcinoma cells. 340,000 tested, 1.8% active. SW480 DNA re-replication, Hoechst DNA content imaging, 48 h. AID 624297, 2012. Potency, µM (series often up to 46.1 µM), inactives show at the highest dose re-replication activation, actives largely listed as activators; note: potency is the fitted concentration of half-maximal effect; % of control where 0% means no effect; nearly all actives have a fitted effect of over 55% in size
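First, 250 cells per well were seeded. Next, compound or vehicle (23 nL) was pinned in, plates sat 48 hr at 37 C. Finally Hoechst was added for 40 min before fluorescence scanning.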
TDP1 cell CPT = qHTS for Inhibitors of human tyrosyl-DNA phosphodiesterase 1 (TDP1): qHTS in cells in presence of CPT; 420,000 tested, 12% active; chicken DT40 Tdp1-/-;hTDP1 cells + 20 nM CPT, ATP luminescence, 48 h; Potency, µM (top dose mostly 46.2 µM), without a hit: at the highest dose activity change, negative = growth inhibition, most hits filed as inhibitors; AID 686979, 2013; note: potency is the fitted concentration of half-maximal effect; % is set by controls: 0 for no effect and ±100 for the full control effect; nearly all actives have a fitted effect of over 55% in size
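Cell growth measured by CellTiter-Glo luminescence after a minimum 48 h, 37 C compound exposure with 20 nM CPT in Tdp1-knockout DT40 cells stably expressing hTDP1, seeded 400/well; qHTS titration format.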
MCF10A rereplic = A quantitative high throughput screen for small molecules that induce DNA re-replication in MCF 10a normal breast cells; MCF 10A DNA re-replication, Hoechst nuclear intensity, 48 h; Potency, µM (series often up to 46.1 µM), for the others: top-dose activity, positive = re-replication, usual class: activators; 350,000 tested, 2.9% active; note: potency is the fitted concentration of half-maximal effect; % of control where 0% means no effect; nearly all actives have a fitted effect of over 50% in size
IL-1B inflam inh = qHTS for Inhibitors of Inflammasome Signaling: IL-1-beta AlphaLISA Primary Screen. THP-1 LPS/ATP IL-1B secretion, AlphaLISA, 16 h; active compounds read low. activity change, % at 57.5 µM. 360,000 tested, 4.7% active; in the data active = activity change below about -50%; inconclusive = mostly about -30% to -49%; note: % is set by controls: 0 for no effect and ±100 for the full control effect
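Secreted IL-1B measured by AlphaLISA bead assay after 16 h compound exposure of THP-1 cells; compounds (final up to 57.5 uM) added 1 h before LPS (250 ng/mL) and ATP (1.25 mM) stimulation; lower signal means less secretion.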
Chronic BCR inh = qHTS Assay to Find Inhibitors of Chronic Active B-Cell Receptor Signaling | 340,000 tested, 0.05% active | ABC-DLBCL IkBa-CBG/CBR reporter, luminescence ratio, 4 h | Potency, µM (top dose mostly 46.1 µM), without a hit: at the highest dose activity change, negative = inhibition, actives largely listed as inhibitors; active = well fitted inhibition curve with a large enough effect in the signal ratio, with a control signal flat, not every such curve was filed as active; inconclusive = small, poorly fitted or top-dose-only effect, or effect the other way, or a change in a side signal; the % refers to the signal ratio;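 note: potency is the fitted concentration of half-maximal effect; plate controls were basal doxycycline-induced cells for no effect and cells given 10 µM MG132 for full effect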
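TMD8 ABC-DLBCL cells carrying doxycycline-inducible green luciferase fused to IkappaBalpha plus unfused red luciferase were exposed to compounds (up to 46 uM) for 4 hrs at 37C. Activity came from the overlap-corrected green/red luminescence ratio.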
* hit, by the source's call; ? = inconclusive; . = no result shown. Unless noted, calls come from the whole dose curve; as a rule, active = well fitted curve in the direction sought with a large enough effect; inconclusive = small, poorly fitted or top-dose-only effect, or another doubt; inactive = no such curve, though single readings can be large; an effect the other way counts as inactive or inconclusive.

SMILES	TDP1 cell noCPT	SW480 rerep	TDP1 cell CPT	MCF10A rereplic	IL-1B inflam inh	Chronic BCR inh
O=C1NC(c2cccc(OCc3ccccc3)c2)Nc2ccccc21 (stereo not drawn)	1.2µM*	1.8µM*	1.5µM*	2.3µM*	26	.
CCOC(=O)[C@@H]1[C@H]2COc3cc(OC)ccc3[C@@H]2N2C(=O)N(c3ccccc3)C(=O)[C@]12C	-24%	1%	-19%	0%	-7	-2%
Cc1cccc(N2CCN(c3ccc4cc(S(=O)(=O)N5CCC(C)CC5)ccc4n3)CC2)c1C	-16%	.	1%	.	.	.
CCOC(=O)N(C)[C@H]1C[C@H]2c3[nH]c4ccccc4c3CCN2C[C@H]1[C@H](C)O	?	.	?	.	0	.
Cc1cc(Oc2ccccc2)nc(-c2ccccc2)n1	-11%	-8%	-27%	-6%	10	8%
Cc1cccc(NC(=O)CSCC(=O)Nc2sccc2C#N)c1	-27%	-1%	18%	2%	1	2%
CC(C)c1ccc(NC(=O)Nc2nc(CN)cs2)cc1	?	.	?	.	-20	.
CCCCCCc1cc2cc(S(=O)(=O)c3ccc(Cl)cc3)c(=O)oc2cc1O	?	21µM*	?	?	-7	1%
COc1ccc(OC)c(C(=O)/C=C/c2ccccc2C(F)(F)F)c1	21µM*	?	26µM*	?	-110*	?
Cc1cccc(Nc2nnc(SC/C(O)=C(\C#N)c3nc4ccccc4[nH]3)s2)c1	?	25%	-19%	16µM*	13	?
CN(CC1COc2ccccc2O1)C(=S)NC1CCCCC1 (stereo not drawn)	?	20%	?	19%	?	?
O=C(Nc1ccc2c(c1)OCO2)c1cc(C2CCCCN2C(=O)CCCc2ccccc2)on1 (stereo not drawn)	?	.	?	.	-28	.
CC(=O)OC1CCC2(C)C(CCC3C2CC(=NO)C2(C)C(C(C)OC(C)=O)CCC32)C1 (stereo not drawn)	18µM*	6%	15µM*	28%	-24	.
CCN(c1ccc2c(c1)OCO2)S(=O)(=O)c1cc2c(cc1Br)CCN2C(=O)C1CC1	21µM*	0%	16µM*	-3%	8	.
O=C(CN1CCCc2ccccc21)N/N=C/c1c(O)ccc2ccccc12	3.7µM*	?	4.1µM*	?	50	-22%
CCOC(=O)c1sc(NC(=O)c2ccccc2OC)nc1C	?	-4%	8.2µM*	5%	-21	?
CCCn1c2ccc(C)cc2c2nnc(SCCN3CCOCC3)nc21	16µM*	-2%	?	12%	-61*	8%
COC(=O)C(CC(=O)c1ccc(Br)cc1)n1ccnc1 (stereo not drawn)	1.3µM*	.	1.4µM*	.	.	?
CC/C(=N/NC(=O)c1ccc2c(c1)OCO2)c1ccccc1O	3.7µM*	?	6.5µM*	8%	226	.
Cc1ccc(/C=N\NC(=O)c2ccc3c(c2)OCO3)o1	20%	-6%	7%	-3%	-18	?
COc1ccc(OC)c(NC(=O)CSc2nc3nc(C)cc(C)n3n2)c1	-8%	1%	2%	-1%	-11	-2%
CCc1sc(N(C(=O)Cc2ccccc2)c2ccccc2F)nc1-c1ccc(C)cc1	16µM*	0%	?	20%	1	?
COc1ccc(CCNC(=O)c2ccc(Cn3c(=O)[nH]c4cc(OC)c(OC)cc4c3=O)cc2)cc1OC	-19%	.	-26%	.	.	.
Cc1nn(CCCC(=O)NCc2ccc(F)cc2)c(=O)c2c1sc1ccccc12	-18%	.	-25%	.	.	.
